Source: the OligoGym collection

Target: BZW1
Experiment: pooled miR-30 sensor sort-seq; sequence = guide strand
Settings: shRNA
Also: reference of the scale not given here.

Sequence	sensor-assay potency score (higher = more potent)
TTCTTCAGCATTTTTGAGCCAT	-0.303
TTCTTCTTCAGCATTTTTGAGC	-0.679
TTTTCTAGTTTTAAAACGCTGG	-0.34
TTGTGAAGTGTTCAACACTTTG	-1.21
TTGCTCAAGGAAAACACTCTTC	-0.371
TGAAACTCCTTCTTTAACCAAA	-0.866

Target: C10orf129
Experiment: as above
Settings: shRNA

Sequence	sensor-assay potency score (higher = more potent)
TCTTGAAATCCAACCACCCATC	-1.29
ATAGCTCTTATCTGACACCAGG	-1.02
TTTAGAACAGTCTCAGGGCAGA	-0.497
TAGCTCTTATCTGACACCAGGA	-0.145
AACTTGAATCAACTTCTTGAAA	-1.71
TTATCTGACACCAGGAGCTTGG	-0.78
TGTAGGTCTGCTTTGGAGGGGC	-0.275
TTCTTGAAATCCAACCACCCAT	-0.764
TGACACAGAAACACACAGGCTC	0.78
AACTTCTTGAAATCCAACCACC	-1.25
TACATCTCTGGATTTGCAGATA	-0.615
ATACTGGGAATACTCGACCATT	-1.34
